Source: PubChem BioAssay AID720575 (National Center for Advancing Translational Sciences (NCATS), 2013)
This is one part of the list. Records with an inconclusive call do not appear. Active and inactive are the calls of the source. Calls come from the whole dose curve; as a rule, active = well fitted inhibition curve with a large enough effect; inconclusive = small, poorly fitted or top-dose-only effect; inactive = no such curve, though single readings can be large or run the other way.

Test: qHTS Assay for Inhibitors of Hepatitis C Virus (HCV): Confirmation Assay for Cherry-picked Compounds
Conditions: HCVcc-Cre infectious virus cell assay, luciferase, inhibition
Source text: Hepatitis C virus (HCV) infects about 200 million people in the world. Many infected people progress to chronic liver disease including cirrhosis with a risk of developing liver cancer. To date, there is no effective vaccine for hepatitis C. Current therapy based on interferon is only effective in about half of the patients and is associated with significant adverse effects. The fraction of people with HCV who can complete a successful treatment is estimated to be no more than 10 percent. Recent development of direct-acting antivirals against HCV, such as protease and polymerase inhibitors, is promising but still requires combination with peginterferon and ribavirin for maximal efficacy. In addition, these agents are associated with high rate of resistance and many have significant side effects. Due to the lack of a culture system for infectious HCV, the search for new HCV drugs has been greatly hampered. […] High-throughput screening (HTS) with an infectious HCV system would cover the complete spectrum of potentially druggable targets in all stages of HCV lifecycle, and would have more biological relevance than other cell-based assays. Moreover, targeting several key processes in the viral life cycle may not only increase antiviral efficacy; more importantly, it may also reduce the capacity of the virus to develop resistance to the compound.
The goal of this project is to identify novel HCV inhibitors as new therapies for hepatitis C, using a highly sensitive and specific assay platform based on a HCV infectious cell culture system established in the laboratory and adapted for high-throughput HCV drug screen. The data herein is the result of the confirmation assay against the cherry picked compounds. Decrease in the confirmatory assay signal, indicative of the HCV inhibition is the desired outcome for this assay.
NIH Chemical Genomics Center [NCGC]
NIH Molecular Libraries Probe Centers Network [MLPCN]
Assay Submitter (PI): Jake Liang, NIDDK
Cells were plated in a 1536-wel tissue culture grade plates at a final concentration of 1,000 cells/well (3 uL volume). The assay plate was culture for 4 h. Then 23 nL of compounds from the library collection was added to each well followed by 2.5 µL of HCVcc-Cre virus (~ 0.5 moi). The plates were further cultured for 44 hr at 37C. A volume of 4.5 uL luciferase substrates was added to each well and the plates were incubated at room temperature for 15 min. The luciferase activity was read for 15 sec using the PerkinElmenr ViewLux plate reader.
Note: nearly all actives have a fitted effect of over 80% in size.

Potency, active:
Cc1c(-c2cccc(Cl)c2)nc2ccccc2c1C(=O)OCC(=O)N(C)C1CCS(=O)(=O)C1 (stereo unspecified) 14.1 µM
COc1ccc(OCCNC(=O)c2cc(C3CC3)nc3c2cnn3C(C)C)cc1 0.353 µM
COc1ccc(C(C(=O)NC2CCCCC2)N(C(=O)CCl)c2ccccc2Cl)cc1 (stereo unspecified) 3.15 µM
Cc1ccc(C)c(NC(=S)NNC(=S)Nc2ccc(C(C)C)cc2)c1 22.3 µM
COCCCn1c(SCc2cccc(OC)c2)nc2cc(OC)c(OC)cc2c1=N 14.1 µM
N#C/C(=C1\CCCN1)c1nc(-c2ccccc2)cs1 14.1 µM
CCCc1nc2ccccc2c(C(=O)OCc2nnc(-c3cc(OC)c(OC)c(OC)c3)o2)c1CC 14.1 µM
Cc1ccc(C)c(N2CCN(C(=O)CCCCCn3c(=S)[nH]c4ccc(N5CCOCC5)cc4c3=O)CC2)c1 2.8 µM
COc1ccc(Cl)cc1NC(=O)c1oc(C)nc1C 12.5 µM
CC(C)(C)c1ccc(Oc2ccc(N)cc2)cc1 2.8 µM
CC(C)(C)Nc1nc(-c2ccccn2)nc2ccccc12 1.99 µM
CN(C)c1nc(N)nc(CSc2nnnn2-c2cccc3ccccc23)n1 5.6 µM
Cc1cc(-c2cccs2)nc(-n2cccc2)n1 9.95 µM
CCCOc1ccc(C(=O)C(CCC(CNCC)C(=O)c2ccc(OCCC)cc2)CNCC)cc1 (stereo unspecified) 7.05 µM
CCC(C(=O)OCC(=O)Nc1ccc(C(=O)Nc2ccc(OC)cc2)cc1)c1ccccc1 (stereo unspecified) 8.87 µM
COc1ccc(NC(=O)c2sc(N3CCOCC3)nc2-c2ccccc2)c(OC)c1 14.1 µM
